We go through 32 compounds from PubChem BioAssay (EPA / NIEHS).

The structures appear in SMILES notation. The source holds several records for some structures; these can differ, active in one and inactive in another. The source made the active and inactive calls. Rule for the calls: active = hit-call score of the fitted dose curve at least 0.9, where 1 is the maximum; inactive = score below 0.9.

Assay [1] deals with Nuclear respiratory factor 1 (Homo sapiens) (UniProt Q16656). Kind of assay: ATG_NRF1_CIS: Attagene CIS-FACTORIAL HepG2 Assay for human Nuclear Respiratory Factor 1 (NRF1) Orphan Gene (AID 2282987). Conditions: HepG2 NRF1 cis-element reporter, Attagene multiplex; actives raise or lower the signal. The gist of the method:
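Endogenous NRF1-driven reporter transcription in transfected HepG2 cells after 24 h treatment. Readout: RT-PCR products, 6-FAM labelled and resolved by capillary electrophoresis; changes fitted both directions relative to DMSO.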

Assay [2] in a line: ATG_NFI_CIS: Attagene CIS-FACTORIAL HepG2 Assay for human Nuclear Factor I (NFI) (AID 2282989). Conditions: HepG2 cis-regulatory reporter, NFI response element transcription; actives raise or lower the signal. The gist of the method:
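Transient MRTU transfection of HepG2 → 24 h chemical dosing → total RNA, oligo(dT) RT → PCR, 6-FAM primer extension, HpaI cut → capillary electrophoresis. Endpoint fitted bidirectionally relative to DMSO.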

Assay [3] has as its target Myc proto-oncogene protein (Homo sapiens) (UniProt P01106). Kind of assay: ATG_Myc_CIS: Attagene CIS-FACTORIAL HepG2 Assay for human Myelocytomatosis (Myc) Proto-Oncogene Transcription Factor (AID 2282990). Conditions: HepG2, Attagene cis-reporter transcription factor activity; actives raise or lower the signal. The gist of the method:
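Transiently transfected HepG2 cells bearing cis-promoter reporter units for endogenous transcription factors; 24 h exposure. Reporter mRNA measured by RT-PCR, 6-FAM primer extension, HpaI cut and capillary electrophoresis; bidirectional fit relative to DMSO.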

Assay [4] is described as follows: ATG_NF_kB_CIS: Attagene CIS-FACTORIAL HepG2 Assay for human Nuclear Factor Kappa B (NF-kB) (AID 2282991). Conditions: HepG2 Attagene cis-factorial NF-kB reporter mRNA; actives raise or lower the signal. The essentials:
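Readout is reporter transcript level, gain or loss versus DMSO, measured 24 h post-dose via RT-PCR, fluorescent labelling and capillary electrophoresis. Human HepG2 liver cells carried transiently transfected CIS reporter constructs reflecting endogenous factors.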

The nature of assay [5]: ATG_NRF2_ARE_CIS: Attagene CIS-FACTORIAL HepG2 Assay for human Nuclear Factor Erythroid 2 Related Factor 2 (NFR2) response to Antioxidant Response Elements (ARE) (AID 2282992).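 For AC50: reporter mRNA level measured by RT-PCR and capillary electrophoresis fluorescence.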 The following applies: HepG2 Attagene ARE/NRF2 reporter, transcription factor activity; actives raise or lower the signal. The essentials:
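Endogenous transcription factor activity in human liver HepG2 cells is tracked via a cis-element-driven reporter within a multiplexed set. mRNA induction is read by RT-PCR and capillary electrophoresis after 24 h, with DMSO as baseline.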

In assay [6] the target is Cellular tumor antigen p53 (Homo sapiens) (UniProt P04637). Kind of assay: ATG_p53_CIS: Attagene CIS-FACTORIAL HepG2 Assay for human p53 Transcription Factor (AID 2282994). Conditions: HepG2 p53 cis-element reporter, Attagene mRNA; actives raise or lower the signal. The essentials: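 Steps: transfect HepG2 with multiplexed cis reporter constructs; dose chemicals 24 h; extract RNA, reverse-transcribe, PCR-amplify reporter sequences; FAM-label, HpaI-digest, resolve fragments by CE. Activity fitted both directions relative to DMSO.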
Sequence of Cellular tumor antigen p53 (Homo sapiens) (P04637 whole entry, looked up, the tested form may be a part): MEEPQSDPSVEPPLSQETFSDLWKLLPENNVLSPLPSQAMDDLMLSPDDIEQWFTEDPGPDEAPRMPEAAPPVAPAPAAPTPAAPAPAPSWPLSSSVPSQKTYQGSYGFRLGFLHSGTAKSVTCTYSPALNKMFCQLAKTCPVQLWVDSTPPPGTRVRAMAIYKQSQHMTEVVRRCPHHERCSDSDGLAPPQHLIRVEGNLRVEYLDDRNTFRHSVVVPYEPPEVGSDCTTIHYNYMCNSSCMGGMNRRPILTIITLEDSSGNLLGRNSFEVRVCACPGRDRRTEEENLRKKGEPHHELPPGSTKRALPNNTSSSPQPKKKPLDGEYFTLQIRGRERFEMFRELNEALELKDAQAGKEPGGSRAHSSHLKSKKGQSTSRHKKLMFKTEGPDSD

A short description of assay [7]: ATG_Oct_MLP_CIS: Attagene CIS-FACTORIAL HepG2 Assay for human Octamer-Binding Transcription Factor (Oct) (AID 2282993). Conditions: HepG2 Attagene cis-factorial Oct reporter, mRNA; actives raise or lower the signal. The essentials: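 Transient MRTU transfection of HepG2 → 24 h compound treatment → RNA isolation, reverse transcription, PCR → 6-FAM primer extension, HpaI digest → capillary electrophoresis. Activity fitted both directions against DMSO.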

Assay [8] can be described thus: BSK_3C_TissueFactor: BioMAP Diversity Plus: 3C Assay for Tissue Factor Biomarker Activity (AID 2282997). Conditions: BioMAP 3C HUVEC, tissue factor biomarker readout; actives raise or lower the signal. The essentials:
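Cells used were primary human umbilical vein endothelial cells. They were dosed with chemical, and after 24 h Tissue Factor was quantified by ELISA. Curves were fitted bidirectionally with DMSO as baseline.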

A short description of assay [9]: BSK_3C_uPAR: BioMAP Diversity Plus: 3C Assay for Urokinase-type plasminogen activator receptor (uPAR) Biomarker Activity (AID 2282998). Conditions: BioMAP 3C HUVEC, uPAR biomarker ELISA; actives raise or lower the signal. The essentials:
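ELISA readout of uPAR on human vascular endothelium (umbilical vein primary cells), taken 24 h after chemical dosing. Increases and decreases are both fitted relative to DMSO vehicle.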
A general note: An ELISA detects its analyte on a solid surface through an enzyme-linked reagent.

Assay [10] can be described thus: BSK_3C_VCAM1: BioMAP Diversity Plus: 3C Assay for Vascular cell adhesion molecule 1 (VCAM1) Biomarker Activity (AID 2282999). Conditions: BioMAP 3C HUVEC, VCAM1 ELISA, cytokine-stimulated; actives raise or lower the signal. The gist of the method:
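HUVEC primary cells, 24 h compound exposure; VCAM-1 by ELISA; gain/loss of signal fitted bidirectionally vs DMSO baseline.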

Sequence of Myc proto-oncogene protein (Homo sapiens) (P01106 whole entry, looked up): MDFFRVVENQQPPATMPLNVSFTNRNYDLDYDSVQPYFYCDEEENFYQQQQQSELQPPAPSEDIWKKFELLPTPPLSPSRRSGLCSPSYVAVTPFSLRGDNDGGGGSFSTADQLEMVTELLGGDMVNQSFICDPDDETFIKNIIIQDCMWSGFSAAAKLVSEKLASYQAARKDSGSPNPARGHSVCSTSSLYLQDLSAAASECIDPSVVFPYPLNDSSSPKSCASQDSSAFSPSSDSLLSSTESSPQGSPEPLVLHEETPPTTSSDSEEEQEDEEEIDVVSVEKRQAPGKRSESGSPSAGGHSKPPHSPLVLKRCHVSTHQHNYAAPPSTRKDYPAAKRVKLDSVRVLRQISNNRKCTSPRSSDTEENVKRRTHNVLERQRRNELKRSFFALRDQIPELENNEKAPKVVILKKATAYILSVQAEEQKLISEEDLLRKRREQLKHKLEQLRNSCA
Sequence of Nuclear respiratory factor 1 (Homo sapiens) (Q16656 whole entry, looked up): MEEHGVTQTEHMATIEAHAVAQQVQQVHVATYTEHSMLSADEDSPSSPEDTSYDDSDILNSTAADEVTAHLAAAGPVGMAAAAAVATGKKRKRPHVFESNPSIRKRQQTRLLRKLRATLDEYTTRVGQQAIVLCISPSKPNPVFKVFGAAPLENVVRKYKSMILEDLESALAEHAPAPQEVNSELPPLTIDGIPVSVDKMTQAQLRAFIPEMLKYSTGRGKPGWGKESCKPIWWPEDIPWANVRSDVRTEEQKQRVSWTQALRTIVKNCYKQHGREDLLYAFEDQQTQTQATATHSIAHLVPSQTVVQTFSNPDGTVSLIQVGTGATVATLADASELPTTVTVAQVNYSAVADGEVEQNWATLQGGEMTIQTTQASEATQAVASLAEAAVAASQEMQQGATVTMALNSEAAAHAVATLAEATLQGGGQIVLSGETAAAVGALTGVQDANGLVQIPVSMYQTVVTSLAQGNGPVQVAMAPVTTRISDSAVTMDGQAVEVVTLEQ

For `CCCCCCCCCCCCCc1ccccc1`, the result in assay [1], in [2], in assay [3], in assay [4], in [5] and in assay [6] was inactive.

For the compound `CCCCC1C(=O)N(c2ccccc2)N(c2ccccc2)C1=O`, the compound was classed as inactive in assay [1], in assay [2], in assay [3], in assay [4], in assay [7] and in assay [6]. Also, the outcome in assay [8] and in assay [10] was inactive. Moreover, the results for the AC50 in [5] and in [9] were 6.46 µM (active) and 10.2 µM (active), respectively.

As to `CC1=CCC(C(C)C)C=C1` (centres undefined), the result in assay [1], in assay [2], in [3], in assay [7] and in assay [6] was inactive. Besides, the AC50 (as a rule, the concentration at which the activity in the assay is half-maximal) in assay [5] is 25.3 µM (active).

Turning to `CCCCOC(=O)C(C)CC` (centres undefined), the outcome in [1], in [2], in [3], in assay [5], in assay [7] and in [6] was inactive.

With `CC(C=O)c1ccccc1` (centres undefined), the outcome in assay [1], in assay [2], in assay [3], in [4], in assay [7] and in assay [6] was inactive.

On to `CC(=O)OC/C=C(/C)CCC=C(C)C`, for which the result in assay [1], in assay [2], in assay [3], in assay [5], in [7] and in assay [6] was inactive.

Regarding `C=C[Si](OCCOC)(OCCOC)OCCOC`, the call in [1], in assay [2], in [3], in assay [5], in [7] and in assay [6] was inactive.

`CC(=O)OCC=C(C)C`: the result in assay [1], in [2], in assay [3], in assay [4] and in assay [6] was inactive.

Turning to `CC(=O)CCC=C(C)C`, the outcome in assay [1], in [2], in [3], in assay [4] and in assay [6] was inactive.

On to `NC(=O)Nc1ccccc1`, for which the result in assay [1], in assay [2], in [3], in [4], in assay [7] and in [6] was inactive.

Consider `C=C(C)[C@@H]1CC=C(C)CC1`, for which the outcome in [1], in assay [2], in assay [3], in assay [5], in assay [7] and in [6] was inactive.

With `CCCCCCCC(=O)OCC(COC(=O)CCCCCCC)OC(=O)CCCCCCC`, the compound was classed as inactive in [1], in assay [2], in assay [3], in [5], in assay [7] and in [6].

As for `C=C(C)C1CC=C(C)C(OC(C)=O)C1` (centres undefined), the result in assay [1], in [2], in assay [3], in assay [5], in [7] and in assay [6] was inactive.

With `Oc1ccc(-c2ccccc2)c(Cl)c1`, the result in [1], in [3], in assay [4] and in [6] was inactive. In addition, the AC50 in assay [2] is 33.4 µM (active).

As to `CC1=C(O)C(=O)C(C)O1` (centres undefined), the outcome in [1], in [2], in [3], in assay [4] and in [6] was inactive.

Turning to `COC(Cc1ccccc1)OC`, the result in assay [1], in assay [2], in assay [3], in assay [5] and in assay [7] was inactive.

In the case of `CC1CCC(C(C)(C)S)C(=O)C1` (centres undefined), the compound was classed as inactive in [1], in assay [2], in [3], in assay [4], in [7] and in [6].

`O=C(O)CC(C(=O)O)S(=O)(=O)O` (centres undefined): the call in [1], in assay [2], in assay [3], in assay [5], in assay [7] and in [6] was inactive.

With `Oc1ccc(/C=C/c2cc(O)cc(O)c2)cc1`, the values for the AC50 in assay [1] and in assay [4] were 179 µM (active) and 100 µM (active), respectively. Also, the compound was called inactive in assay [2], in assay [3], in [7], in assay [6], in assay [8] and in [9]. The outcome in [10] was inactive.

Consider `CC1(C)[C@@H]2CC[C@@]1(C)C(=O)C2`, for which the call in assay [1], in [2], in assay [3], in [4], in assay [7] and in assay [6] was inactive.

For the compound `CC(=O)/C=C/C1C(C)=CCCC1(C)C` (centres undefined), the compound was called inactive in [1], in assay [2], in assay [3], in assay [5] and in assay [7].

Regarding `Cc1ccc(S(=O)(=O)N=C=O)cc1`, the compound was classed as inactive in [1], in [2], in assay [3], in assay [4] and in assay [6].

Turning to `O=S(=O)(O)c1ccc(N=Nc2c(O)ccc3ccccc23)cc1`, the compound was called inactive in [1], in assay [2], in assay [3], in assay [7] and in [6]. The AC50 in assay [5] is 34.1 µM (active).

For `Cn1cccc1`, the result in assay [1], in assay [3], in [4] and in assay [6] was inactive. Moreover, in [2], the AC50 was 26.2 µM (active).

With `COC(=O)C=Cc1ccccc1`, the compound was classed as inactive in [1], in [2], in assay [3] and in assay [5].

Consider `C=CCCCCCCCCC=O`, for which the call in assay [1], in assay [2], in assay [3], in assay [4], in assay [7] and in assay [6] was inactive. For the same compound, the outcome in assay [8], in assay [9] and in assay [10] was inactive.

As for `CCOC(=O)/C=C\C(=O)OCC`, the call in assay [1], in assay [2], in assay [3], in assay [4], in assay [7] and in assay [6] was inactive. The result in [8], in assay [9] and in assay [10] was inactive.

As for `C[Si](C)(C)N[Si](C)(C)C`, the call in assay [1], in [2], in assay [3], in assay [5], in assay [7] and in [6] was inactive.

As to `CCCCNC(=S)NCCCC`, the call in assay [1], in assay [2], in assay [3], in assay [4], in [7] and in [6] was inactive.

As for `CCCCNS(=O)(=O)c1ccc(C)cc1`, the outcome in assay [1], in [2], in [3], in [5], in assay [7] and in [6] was inactive.

For `O=C(Oc1ccccc1)c1ccccc1O`, the call in assay [1], in [2], in [3], in assay [5] and in [7] was inactive.

In the case of `C[N+](C)(C)CCCNS(=O)(=O)C(F)(F)C(F)(F)C(F)(F)C(F)(F)C(F)(F)C(F)(F)C(F)(F)C(F)(F)F`, the call in assay [1], in [2], in [3], in [4], in [7] and in assay [6] was inactive. Besides, the outcome in assay [8], in assay [9] and in assay [10] was inactive. Moreover, the AC50 in assay [8] is 41.3 µM (active); in assay [9], 20.7 µM (active).
